Assay outcomes deposited in PubChem BioAssay by National Center for Advancing Translational Sciences (NCATS).
HT1080-NT tox: kills 2HG-producing HT-1080-NT fibrosarcoma cells; AID 686970; hit rate 1.6% among 360,000; HT-1080-NT fibrosarcoma viability, CellTiter-Glo ATP luminescence, 48 h; Potency, µM (titrated, usually from 46.1 µM), usual class: cytotoxic;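 also: NT is the 2HG producing partner of a matched IDH1 knockdown line; nearly all actives have a fitted effect of over 55% in size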
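Fibrosarcoma NT cells, 750 per well in 5% FBS RPMI, were exposed to compound for 48 hours. Viability: CellTiter-Glo luminescence.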
TDP1 cell noCPT: qHTS for Inhibitors of human tyrosyl-DNA phosphodiesterase 1 (TDP1): qHTS in cells in absence of CPT. AID 686978, 2013. Potency, µM (titrated, usually from 46.2 µM), actives largely listed as inhibitors. DT40 Tdp1-/- hTDP1 cells, no CPT, ATP luminescence, 48 h. hit rate 15% among 420,000; also: nearly all actives have a fitted effect of over 55% in size
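Cells were dispensed at 400 per well, compounds added by pin tool, plates incubated ≥48 hr at 37 °C, then CellTiter-Glo added for 30 min at room temperature before luminescence reading. Line: DT40 Tdp1-/- complemented with hTDP1; camptothecin omitted.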
HT1080 IDH1KD tx: kills HT-1080 cells with IDH1 knockdown; HT-1080 IDH1 knockdown viability, ATP luminescence, 48 h; Potency, µM (series often up to 46.1 µM), hits mostly cytotoxic; hit rate 2% among 360,000
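Assay cells: HT-1080 with IDH1 knockdown, 750 per well, RPMI/5% FBS. Exposure: 48 h at 37 °C following 2 h pre-incubation. Read: CellTiter-Glo luminescence; fitted concentration-response, curve class assigned.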
TDP1 cell CPT: DT40-hTDP1 cell growth loss with CPT. chicken DT40 Tdp1-/-;hTDP1 cells + 20 nM CPT, ATP luminescence, 48 h. Potency, µM (doses to about 46.2 µM), hits mostly inhibitors. hit rate 12% among 420,000; also: nearly all actives have a fitted effect of over 55% in size
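Chicken DT40 Tdp1-/- cells stably complemented with human TDP1 were seeded at 400 cells/well in medium containing 20 nM camptothecin, exposed to pin-transferred compounds, and grown at 37 °C for at least 48 hr. Viability was read as ATP luminescence.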
12-LOX inh: ALOX12 (human) lipoxygenase inhibition; P18054; purified 12hLO, xylenol orange hydroperoxide absorbance; Potency, µM (series often up to 108 µM), actives largely listed as inhibitors; hit rate 1.1% among 580,000; AID 1671190
Target sequence (P18054 whole entry, looked up): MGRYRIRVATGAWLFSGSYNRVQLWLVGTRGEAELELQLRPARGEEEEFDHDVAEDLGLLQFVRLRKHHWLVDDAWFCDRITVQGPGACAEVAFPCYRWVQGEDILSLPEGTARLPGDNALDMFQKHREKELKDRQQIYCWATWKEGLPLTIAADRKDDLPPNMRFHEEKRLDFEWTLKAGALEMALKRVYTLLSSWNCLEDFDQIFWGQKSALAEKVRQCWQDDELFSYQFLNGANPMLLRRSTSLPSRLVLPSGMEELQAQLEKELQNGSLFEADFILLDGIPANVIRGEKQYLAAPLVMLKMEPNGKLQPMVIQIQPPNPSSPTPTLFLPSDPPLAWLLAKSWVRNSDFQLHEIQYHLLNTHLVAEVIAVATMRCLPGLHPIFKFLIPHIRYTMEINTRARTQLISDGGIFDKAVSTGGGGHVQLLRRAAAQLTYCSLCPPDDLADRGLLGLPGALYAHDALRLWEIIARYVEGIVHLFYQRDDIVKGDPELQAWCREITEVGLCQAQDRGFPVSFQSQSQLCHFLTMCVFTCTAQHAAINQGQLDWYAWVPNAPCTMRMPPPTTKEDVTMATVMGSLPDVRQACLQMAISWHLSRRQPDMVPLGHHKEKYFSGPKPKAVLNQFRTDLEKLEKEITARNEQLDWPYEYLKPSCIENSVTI
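Hydroperoxide product was detected by ferrous iron/xylenol orange as the 573 to 405 nm absorbance ratio. Arachidonic acid at 40 uM (final) was turned over for 30 min at room temperature by 150 nM human 12hLO, pH 7.0 Hepes buffer, after 15 min compound preincubation.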
IL-1B inflam inh: inflammasome signaling inhibition, IL-1 beta readout. activity change, % at 57.5 µM. hit rate 4.7% among 360,000. THP-1 LPS/ATP IL-1B secretion, AlphaLISA, 16 h; stronger effect = lower value. AID 743279; in the data active = activity change below about -50%; inconclusive = mostly about -30% to -49%
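Secreted IL-1B measured by AlphaLISA bead assay after 16 h compound exposure of THP-1 cells; compounds (final up to 57.5 uM) added 1 h before LPS (250 ng/mL) and ATP (1.25 mM) stimulation; lower signal means less secretion.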
Hits are given with their value. Many of the other results were omitted from the sample, so hits are more common in it than they were. Unless noted, calls follow the shape of the dose curve; as a rule, active = well fitted curve in the direction sought with a large enough effect; inconclusive = small, poorly fitted or top-dose-only effect, or another doubt; inactive = no such curve, though single readings can be large; an effect the other way counts as inactive or inconclusive.

For CC(SCc1ccccc1)C(=O)N(CC#N)C1CC1 (stereo not drawn) the results were 12-LOX inh inactive.
`Cc1ccc(CN(C)CC(=O)Nc2ccc3c(c2)CCC3)cc1` gave HT1080-NT tox inactive, TDP1 cell noCPT inconclusive, HT1080 IDH1KD tx inactive, TDP1 cell CPT inactive, 12-LOX inh inactive and IL-1B inflam inh -66.4.
Screening Cc1ccc(-c2nnc(Nc3ccc(Cl)c(Cl)c3)c3ccccc23)cc1S(=O)(=O)NCCO returned TDP1 cell noCPT 18µM, TDP1 cell CPT 18µM and 12-LOX inh inactive.
Screening Clc1cccc(Cl)c1Cn1cnc2c(N3CCCCCC3)ncnc21 returned HT1080-NT tox inactive, TDP1 cell noCPT 10µM, HT1080 IDH1KD tx inactive, TDP1 cell CPT 18.4µM, 12-LOX inh inactive and IL-1B inflam inh -73.8.
Screening O=C(NCC(c1ccco1)S(=O)(=O)c1cccs1)c1ccccc1F (stereo not drawn) returned TDP1 cell noCPT inconclusive, TDP1 cell CPT inactive and 12-LOX inh inactive.
COc1ccc(CN(C)C(=O)c2cccc(S(=O)(=O)N3CCCc4ccccc43)c2)c(OC)c1OC was read as HT1080-NT tox inactive, TDP1 cell noCPT 20.6µM, HT1080 IDH1KD tx inactive, TDP1 cell CPT 18.4µM, 12-LOX inh inactive and IL-1B inflam inh inactive.
Screening COc1ccc(S(=O)(=O)CCC(=O)N2CCN(c3ccc(F)cc3)CC2)cc1 returned HT1080-NT tox inactive, TDP1 cell noCPT 25.9µM, HT1080 IDH1KD tx inactive, TDP1 cell CPT 20.6µM, 12-LOX inh inactive and IL-1B inflam inh inactive.
`COc1ccc(-c2c(C)nn3c2NC(=O)CCC3=O)cc1S(=O)(=O)Nc1cccc2c1CCCC2` gave 12-LOX inh inactive.
Cc1ccc(N2CC(c3nc4ccccc4n3CCN3CCOCC3)CC2=O)cc1Cl (stereo not drawn) was read as 12-LOX inh inactive.
For COC(=O)[C@@H]1Cc2ncn(C)c2CN1S(=O)(=O)c1ccc(OC)cc1 the results were 12-LOX inh 32µM.
Screening Cc1ccc2c(CC(=O)NCc3ccco3)coc2c1C returned HT1080-NT tox 5.17µM, TDP1 cell noCPT 11.6µM, HT1080 IDH1KD tx 7.31µM, TDP1 cell CPT 13µM, 12-LOX inh inactive and IL-1B inflam inh inactive.
`Cc1cc(N/N=C/c2ccc(O)c(C)c2O)nc(-c2ccccc2O)n1` gave HT1080-NT tox inconclusive, TDP1 cell noCPT 9.2µM, HT1080 IDH1KD tx inconclusive, TDP1 cell CPT 13µM, 12-LOX inh inactive and IL-1B inflam inh -98.
For CS(=O)(=O)N1CCN(c2ccccc2NC(=O)c2ccc3c(c2)OCCO3)CC1 the results were HT1080-NT tox inactive, TDP1 cell noCPT inconclusive, HT1080 IDH1KD tx inactive, TDP1 cell CPT inconclusive, 12-LOX inh inactive and IL-1B inflam inh inactive.
O=C(Nc1ccn(Cc2cccc3ccccc23)n1)c1cccnc1 was read as HT1080-NT tox inactive, TDP1 cell noCPT inconclusive, HT1080 IDH1KD tx inconclusive, TDP1 cell CPT inconclusive, 12-LOX inh inactive and IL-1B inflam inh inactive.
Screening COc1ccccc1NC(=O)c1ccc2c(Cl)c3c(nc2c1)CCCC3 returned TDP1 cell noCPT inactive, TDP1 cell CPT inactive and 12-LOX inh inactive.
CCN(CCO)C(=O)[C@H]1C[C@@](CC)(C(=O)O)N(C)[C@H]1c1ccc(OC)cc1 was read as 12-LOX inh inactive.
Screening O=C1CC(C(F)(F)F)=NN1 returned HT1080-NT tox inactive, TDP1 cell noCPT inactive, HT1080 IDH1KD tx inactive, TDP1 cell CPT inactive and 12-LOX inh inactive.
`CC(C)(C)NS(=O)(=O)c1ccc(OCC(=O)NCc2ccco2)cc1` gave HT1080-NT tox inactive, TDP1 cell noCPT inactive, HT1080 IDH1KD tx inactive, TDP1 cell CPT inactive, 12-LOX inh inactive and IL-1B inflam inh inactive.
`OCC1CN(Cc2ccoc2)CCC12CCN(Cc1cccc(O)c1)CC2` (stereo not drawn) gave 12-LOX inh inactive.
Screening COc1ccc(OC)c(CN2CCC(Cc3ccccc3)CC2)c1 returned HT1080-NT tox inconclusive, TDP1 cell noCPT 16µM, HT1080 IDH1KD tx inactive, TDP1 cell CPT inconclusive, 12-LOX inh inconclusive and IL-1B inflam inh inactive.
Screening CCC(C(=O)Nc1nnc(-c2ccco2)s1)c1ccccc1 (stereo not drawn) returned HT1080-NT tox inactive, TDP1 cell noCPT inactive, HT1080 IDH1KD tx inactive, TDP1 cell CPT inactive, 12-LOX inh inactive and IL-1B inflam inh inactive.
Cc1cccc(N2CCN(C(=O)c3ccc4c(c3)N(Cc3cccc(Cl)c3)C(=O)c3ccccc3S4=O)CC2)c1C (stereo not drawn) was read as TDP1 cell noCPT 5.2µM, TDP1 cell CPT 3.7µM and 12-LOX inh inactive.
`CCOC(=O)c1ccc(-c2ccc3c(=O)c4ccccc4n(C)c3c2)cc1F` gave HT1080-NT tox inactive, TDP1 cell noCPT inconclusive, HT1080 IDH1KD tx inactive, TDP1 cell CPT 14.6µM, 12-LOX inh inactive and IL-1B inflam inh inactive.
For CCOC(=O)C1=C(C)N=c2s/c(=C\c3ccc(OCC(=O)O)cc3)c(=O)n2C1c1ccccc1 (stereo not drawn) the results were HT1080-NT tox inactive, TDP1 cell noCPT inactive, HT1080 IDH1KD tx inactive, TDP1 cell CPT inactive, 12-LOX inh inconclusive and IL-1B inflam inh inactive.
CSc1nn(Cc2cccc(Cl)c2)c(N(C(C)=O)C(C)=O)c1S(=O)(=O)c1ccccc1 was read as TDP1 cell noCPT 20.6µM, TDP1 cell CPT inconclusive and 12-LOX inh inactive.
`Nc1nonc1-c1nc2ccccc2n1CC(=O)Nc1cccc(Cl)c1Cl` gave TDP1 cell noCPT 5.8µM, TDP1 cell CPT 5.2µM and 12-LOX inh inactive.
For CC(C)(C)C1CCc2c(sc(NC(=O)CSc3ncn[nH]3)c2C#N)C1 (stereo not drawn) the results were HT1080-NT tox 11µM, TDP1 cell noCPT inconclusive, HT1080 IDH1KD tx 11µM, TDP1 cell CPT inconclusive, 12-LOX inh inconclusive and IL-1B inflam inh inconclusive.
For CCCn1c(=O)c2ccc(C(=O)NC(C)C)cc2n2c(SCc3ccccc3Cl)nnc12 the results were 12-LOX inh inactive.
Cn1sc(NC(=O)c2ccccc2Cl)nc1=O was read as HT1080-NT tox inactive, TDP1 cell noCPT inactive, HT1080 IDH1KD tx inactive, TDP1 cell CPT inactive, 12-LOX inh 45µM and IL-1B inflam inh inactive.
`O=C(c1cc(Cl)ccc1F)N1CCC(Cc2nc(-c3ccc(F)cc3)no2)CC1` gave 12-LOX inh inactive.
